We go through twelve molecules from PubChem BioAssay (NCI).

Molecules are shown by their SMILES. Values joined by “and” are separate entries in the source; they are usually repeats but may differ in a detail not shown here. Equal entries are not always repeated. This is part of a sample that, as a whole, favours compounds with a hit. Of some 83,000 tested, about 20% had one in any assay.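 Compound tested at a single concentration for 48 hours in 96-well plates; a percent growth value below 10 was scored as active.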 Active and inactive are the calls of the source.

Some test systems named below: DU-145 prostate; K-562 leukemia; MALME-3M melanoma; MDA-MB-231 breast; RXF 393 renal; SF-268 CNS; SF-295 CNS; SF-539 CNS; UACC-257 melanoma; M14 melanoma.
Holding throughout (assay): NCI-60 one-dose screen, 48 h (100 = growth as untreated, 0 = no growth, -100 = all killed)
Holding throughout (settings): 10 µM unless noted

For the molecule `C[C@]12CC[C@H]3[C@@H](CC=C4c5nc(-c6ccc(Br)cc6)sc5CC[C@@]43C)[C@@H]1CC[C@@H]2O`, the growth in the test on DU-145 prostate is 108% (inactive); in the test with K-562 leukemia, 76.7% (inactive); in the test on MALME-3M melanoma, 103% (inactive); with MDA-MB-231 breast, 89.5% (inactive); in the test with RXF 393 renal, 3.87% (active); in the test on SF-268 CNS, 90.2% (inactive). Moreover, the growth with SF-295 CNS was 63.5% (inactive); with SF-539 CNS it was 9.53% (active); in the test with UACC-257 melanoma it was 114% (inactive); in the test with M14 melanoma it was 90.5% (inactive).
With `C[C@]12CC[C@@H](OC(=O)N(CCCl)N=O)C[C@@H]1CC[C@@H]1[C@@H]2CC[C@]2(C)C(=O)CC[C@@H]12`, the growth is -0.658% (active) in the test on DU-145 prostate; 23.2% (inactive) in the test on K-562 leukemia; 108% (inactive) in the test on MALME-3M melanoma; 81.9% (inactive) with MDA-MB-231 breast; 78% (inactive) in the test on RXF 393 renal; 30.6% (inactive) with SF-268 CNS. Moreover, the growth is -15.7% (active) with SF-295 CNS, 1.49% (active) with SF-539 CNS, 76.2% (inactive) with UACC-257 melanoma and 72.5% (inactive) with M14 melanoma.
`COc1cc(C=C2C(=O)NC(=O)NC2=O)ccc1O`: the growth was 124% (inactive) in the test with DU-145 prostate; 109% (inactive) in the test with K-562 leukemia; 136% (inactive) with MALME-3M melanoma; 96.5% (inactive) in the test on MDA-MB-231 breast; 84.4% (inactive) in the test with RXF 393 renal; 106% (inactive) in the test with SF-268 CNS. The growth in the test on SF-295 CNS was 101% (inactive); with SF-539 CNS it was 101% (inactive); with UACC-257 melanoma it was 87.6% (inactive); in the test with M14 melanoma it was 101% (inactive).
Take `O=C1NC(=O)C(=Cc2ccccc2)C(=O)N1`: the growth in the test on DU-145 prostate is 103% (inactive) and 111% (inactive); in the test on K-562 leukemia, 86.2% (inactive) and 112% (inactive); with MALME-3M melanoma it was 96.1% (inactive) and 109% (inactive); with MDA-MB-231 breast, 96.4% (inactive) and 110% (inactive); with RXF 393 renal, 98.5% (inactive) and 116% (inactive); in the test with SF-268 CNS, 92.9% (inactive) and 104% (inactive). For the same molecule, the growth in the test with SF-295 CNS was 107% (inactive) and 102% (inactive); in the test with SF-539 CNS, 133% (inactive) and 101% (inactive); in the test on UACC-257 melanoma, 98.6% (inactive); in the test on M14 melanoma, 103% (inactive) and 106% (inactive).
`COC12CC3(C)C(C4=CC(=O)OC4)CCC3(O)C3CCC4=CC(=O)CCC4(CO1)C32` (stereo not drawn): the growth was 117% (inactive) in the test with DU-145 prostate; 106% (inactive) in the test with K-562 leukemia; 77.1% (inactive) in the test on MALME-3M melanoma; 110% (inactive) with MDA-MB-231 breast; 112% (inactive) with RXF 393 renal; 109% (inactive) in the test with SF-268 CNS. For the same molecule, the growth in the test with SF-295 CNS was 90.6% (inactive); with SF-539 CNS it was 111% (inactive); in the test with UACC-257 melanoma it was 100% (inactive); with M14 melanoma it was 92.6% (inactive).
As for `O=[N+]([O-])c1ccc(P(=O)(O)O)cc1`, the growth with DU-145 prostate was 110% (inactive); in the test with K-562 leukemia, 108% (inactive); in the test on MALME-3M melanoma it was 92.6% (inactive); with MDA-MB-231 breast it was 109% (inactive); in the test with RXF 393 renal, 103% (inactive); with SF-268 CNS, 106% (inactive). For the same molecule, the growth in the test with SF-295 CNS is 96% (inactive); in the test on SF-539 CNS, 103% (inactive); in the test on UACC-257 melanoma, 111% (inactive); with M14 melanoma it was 96.1% (inactive).
In the case of `CC[C@@H](C)C(=O)O[C@H]1[C@H](O)[C@H]2[C@@H](CN3C[C@@H](C)CC[C@H]3[C@@]2(C)O)[C@@H]2C[C@]34O[C@]5(O)[C@@H](OC(=O)[C@@](C)(O)CC)CC[C@@]3(C)[C@@H]5[C@@H](OC(C)=O)[C@@H](OC(C)=O)[C@H]4[C@@]21O`, the growth with DU-145 prostate was 107% (inactive); in the test with K-562 leukemia, 83.9% (inactive); in the test on MALME-3M melanoma, 103% (inactive); in the test with MDA-MB-231 breast, 94.2% (inactive); in the test on RXF 393 renal it was 94.5% (inactive); with SF-268 CNS it was 102% (inactive). The growth in the test on SF-295 CNS was 97.2% (inactive); in the test with SF-539 CNS, 100% (inactive); in the test with M14 melanoma it was 95.6% (inactive).
Take `C[C@]12CCc3sc(Nc4ccc(F)cc4F)nc3C1=CC[C@@H]1[C@@H]2CC[C@]2(C)C(=O)CC[C@@H]12`: the growth in the test with DU-145 prostate was 24% (inactive); with K-562 leukemia, 2.15% (active); with MALME-3M melanoma, 69.5% (inactive); in the test on MDA-MB-231 breast, 76.1% (inactive); in the test on RXF 393 renal it was 5.6% (active); in the test on SF-268 CNS, 70.7% (inactive). Also, the growth with SF-295 CNS is 51% (inactive); with SF-539 CNS it was 49.6% (inactive); in the test with UACC-257 melanoma it was 71.9% (inactive); in the test with M14 melanoma, 57.8% (inactive).
On to `N#CCc1ccc(CC#N)cc1`, for which the growth with DU-145 prostate was 116% (inactive); with K-562 leukemia, 95.5% (inactive); in the test on MALME-3M melanoma, 118% (inactive); with MDA-MB-231 breast it was 96.7% (inactive); with RXF 393 renal, 106% (inactive); in the test on SF-268 CNS it was 105% (inactive). Besides, the growth was 100% (inactive) in the test on SF-295 CNS, 89% (inactive) in the test on UACC-257 melanoma and 98.1% (inactive) in the test on M14 melanoma.
Take `CCN1C(=O)CC(=O)N(CC)C1=S`: the growth with DU-145 prostate was 122% (inactive); in the test on K-562 leukemia, 107% (inactive); in the test on MALME-3M melanoma, 95.8% (inactive); in the test with MDA-MB-231 breast, 107% (inactive); with RXF 393 renal, 100% (inactive); with SF-268 CNS it was 101% (inactive). In addition, the growth was 111% (inactive) in the test with SF-295 CNS, 96.9% (inactive) with SF-539 CNS, 102% (inactive) in the test with UACC-257 melanoma and 105% (inactive) with M14 melanoma.
`Cc1cc2c(cc1-c1ccnc(/C=C/C(=O)O)c1)C(C)(C)CCC2(C)C`: the growth in the test with DU-145 prostate was 105% (inactive); in the test with K-562 leukemia, 85.5% (inactive); with MALME-3M melanoma it was 64.8% (inactive); with MDA-MB-231 breast, 75.5% (inactive); with RXF 393 renal it was 79.4% (inactive); in the test with SF-268 CNS, 86.6% (inactive). The growth is 88.6% (inactive) in the test on SF-295 CNS, 78.2% (inactive) with SF-539 CNS, 87.4% (inactive) in the test with UACC-257 melanoma and 78.2% (inactive) in the test on M14 melanoma.
Consider `CC[CH2][Sn]([Cl])([Cl])[CH2]CC.Oc1ccccc1C=NCCN=Cc1ccccc1O`, for which the growth in the test with DU-145 prostate is 81.3% (inactive) and 76.9% (inactive); in the test on K-562 leukemia it was 4.37% (active) and -23.9% (active); with MALME-3M melanoma, 4.96% (active) and -43.8% (active); in the test with MDA-MB-231 breast, 38.7% (inactive) and 28.5% (inactive); in the test with RXF 393 renal it was 51.7% (inactive) and 1.58% (active); in the test on SF-268 CNS it was 49.7% (inactive) and 20.3% (inactive). Besides, the growth in the test with SF-295 CNS was 93.2% (inactive); with SF-539 CNS, 59.9% (inactive) and 37.8% (inactive); with UACC-257 melanoma, 51.4% (inactive) and 5.28% (active); with M14 melanoma it was 69.6% (inactive) and 39% (inactive).
